Source: PubChem BioAssay (NCATS)
Results filed as inconclusive are left out. Active and inactive are the calls of the source. Calls come from the whole dose curve; as a rule, active = well fitted curve in the direction sought with a large enough effect; inconclusive = small, poorly fitted or top-dose-only effect, or another doubt; inactive = no such curve, though single readings can be large; an effect the other way counts as inactive or inconclusive.

Key:
[1] = qHTS for Inhibitors of Plasmodium falciparum (DD2) proliferation (AID 504314);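 note: parasite DNA measured by SYBR Green fluorescence after red cell lysis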
Outline: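 Erythrocytes infected with P. falciparum (0.3% parasitemia, 2.5% hematocrit final) were incubated with compounds for 72 h at 37C, 5% CO2. Parasite DNA was detected by SYBR Green I fluorescence after saponin/Triton lysis, normalized to artemisinin (0.29 uM) and DMSO controls.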

[2] = qHTS for Inhibitors of Plasmodium falciparum (GB4) proliferation (AID 504315); note: nearly all actives have a fitted effect of over 50% in size
Outline: (§1)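 Erythrocytes infected with P. falciparum line (0.3% parasitemia, 2.5% hematocrit final) incubated with compounds 72 h at 37 °C, 5% CO2; SYBR Green lysis buffer added, fluorescence read next day. Normalized to 0.29 uM artemisinin and DMSO.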

[3] = qHTS for Inhibitors of Plasmodium falciparum (HB3) proliferation (AID 504318); note: nearly all actives have a fitted effect of over 60% in size
Outline: as §1

[4] = qHTS for Inhibitors of Plasmodium falciparum (CP250) proliferation (AID 504320)
Outline: as §1

[5] = qHTS for Inhibitors of Plasmodium falciparum (7G8) proliferation (AID 504316); note: series mostly up to about 6.7 µM; nearly all actives have a fitted effect of over 65% in size
Outline: as §1

Measured: Potency

FC(F)(F)c1ccc(-c2nc(-c3ccccc3)oc2Nc2ccc3ccccc3c2)cc1
inactive: [1] | [2] | [3] | [4]

COc1ccc2c(c1)c(CC(=O)NCc1ccc3c(c1)OCO3)c(C)n2C(=O)c1ccc(Cl)cc1
inactive: [1] | [2] | [5] | [4]

CCCCCCCc1cc2ccccc2c2c(C(=O)OC)c(C(=O)OC)c(C(=O)OC)n12
inactive: [1] | [2] | [3] | [4]

COC(=O)CC=C1c2ccccc2[C@@H](OC)[C@@H]1C
inactive: [1] | [2] | [5] | [4]

C=CCCCN1C=C(C(=O)OCC)C(c2ccccc2)NC1=O (centres undefined)
inactive: [1] | [2] | [3] | [4]

C=CCOC(=O)C(C(C)=O)[C@@H](NC(=O)OC)c1cccs1 (some centres undefined)
inactive: [1] | [2] | [3] | [4]

C=C(C(C)=O)C(O)c1ccccc1 (centres undefined)
inactive: [1] | [2] | [4]

C[C@H]1COC(=O)[C@H](Cc2ccccc2)NC(=O)[C@@H](C)COC(=O)[C@H](Cc2ccccc2)NC1=O
inactive: [1] | [2] | [5]

COc1ccc2c(c1)[C@@]1(OCCC=C[C@@H]1C)C(=O)N2Cc1ccc(Br)cc1
inactive: [1] | [2] | [3] | [4]
